# D2 PAM-1: Beta-Arrestin HTS for Positive Allosteric Modulators of the Human D2 Dopamine Receptor: Potentiators; hit rate 0.23% among 360,000; DiscoveRx D2 beta-arrestin cells, luminescence, 90 min; 100% = 57 uM dopamine signal; AID 624464, 2012; potentiation, % (no concentration beside the values); in the data active = potentiation above about 50%; inconclusive = mostly about 30% to 49%
# Target sequence (P14416 whole entry, looked up): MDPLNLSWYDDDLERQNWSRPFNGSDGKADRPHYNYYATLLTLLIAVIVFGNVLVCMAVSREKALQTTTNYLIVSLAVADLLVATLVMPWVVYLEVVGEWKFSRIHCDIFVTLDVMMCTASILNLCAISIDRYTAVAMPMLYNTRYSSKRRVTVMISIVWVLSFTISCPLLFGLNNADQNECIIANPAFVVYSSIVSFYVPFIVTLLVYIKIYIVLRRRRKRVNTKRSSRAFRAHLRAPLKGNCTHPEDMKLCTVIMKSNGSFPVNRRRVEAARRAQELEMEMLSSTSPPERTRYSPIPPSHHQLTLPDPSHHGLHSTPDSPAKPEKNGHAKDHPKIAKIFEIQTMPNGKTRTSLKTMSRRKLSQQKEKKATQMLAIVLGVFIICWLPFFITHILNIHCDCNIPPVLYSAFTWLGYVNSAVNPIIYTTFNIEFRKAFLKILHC
#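 D2 cells co-treated with compound plus 50 nM dopamine (EC20) for 90 min at 37 deg C to detect potentiation. Beta-arrestin recruitment was read as enzyme-fragment luminescence after 1 h at ambient temperature. Full response was set by 57 uM dopamine.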
# D2 PAM-2: HTS Assay for Positive Allosteric Modulators of the Human D2 Dopamine Receptor: Primary Screen for Potentiators | HEK293 T-REx D2, calcium flux, EC20 dopamine potentiation | hit rate 0.34% among 340,000 | D(2) dopamine receptor (Homo sapiens), P14416 | potentiation, % at 10 µM | AID 485347, 2010;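 active = potentiation over 3 SD above the plate norm, cut at about 30% in these data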; note: 0% is about no effect
#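 Tetracycline-induced Hek293 Trex D2 cells, force-coupled to calcium, loaded with no-wash calcium dye. Compound added with 180 s kinetic read for agonism, then EC20 dopamine and a further 180 s read for potentiation.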
# D2 antag: HTS Assay for Allosteric Antagonists of the Human D2 Dopamine Receptor: Primary Screen for Antagonists. HEK293 TREx D2 cells, calcium flux, dopamine EC80. inhibition, % at 10 µM. hit rate 2% among 340,000. D(2) dopamine receptor (Homo sapiens), P14416. AID 485344, 2010; in the data active = inhibition above about 30%; inactive = below that, where a call was filed; note: 0% is about no effect
#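 Calcium flux kinetic readout in an inducible HEK293 TREx D2 line plated overnight at 30 C. After 180 s compound exposure, an EC80 dopamine challenge follows with another 180 s kinetic read to detect antagonism.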
# D2 ag-1: Beta-Arrestin HTS for Positive Allosteric Modulators of the Human D2 Dopamine Receptor: Agonists | D(2) dopamine receptor (Homo sapiens), P14416 | DiscoveRx PathHunter D2 beta-arrestin, luminescence, 90 min; 100% = 57 uM dopamine signal | activation, % (no concentration beside the values) | hit rate 0.084% among 360,000 | AID 624465, 2012; in the data active = activation above about 40%; inconclusive = between about 15% and that limit
#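 Agonist mode: compounds alone added to overnight-plated D2 PathHunter cells for 90 min at 37 C, with 57 uM final dopamine (EC100) defining full response. Beta-arrestin recruitment detected by chemiluminescent reagent, read after 1 h at ambient temperature.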
# D2 ag-2: HTS Assay for Allosteric Agonists of the Human D2 Dopamine Receptor: Primary Screen for Agonists | AID 485358, 2010 | activation, % at 2 µM | HEK293 T-REx D2 cells, calcium flux agonist mode | hit rate 0.53% among 340,000;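 active = activation over 3 SD above normal in the single-dose calcium agonist read, cut at about 30% in these data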; note: 0% is about no effect
#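 HEK293 Trex D2 cells, tetracycline-induced, o/n 30 C 5% CO2; no-wash Ca dye, RT 30–90 min; 10-cycle baseline, 23 nl cpd added, kinetic Ca read 180 s; agonist hits = positive Ca response.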
# The depositor's hits bear a star; ? = inconclusive; nt = not tested or not shown. Shown are actives, neighbours in structure and some others; about 2.4% of the full set was active somewhere.
SMILES,D2 PAM-1,D2 PAM-2,D2 antag,D2 ag-1,D2 ag-2
Cc1[nH]c2ccccc2c1C(=O)CN1CCN(C2CCCCC2)CC1,nt,-42.6,58.2*,nt,-0.5
Cc1noc(C)c1NC(=O)NC(c1ccccc1)c1ccccc1,-1.8,-2.4,-19.6,-0.4,0.3
Cc1ccc(NC(=O)CS(=O)CC(=O)NC2CCN(Cc3ccccc3)CC2)c(C)c1 (stereo not drawn),-20.7,-1.7,9.3,-2.3,-1.2
COc1ccc(OCC(=O)NNC(=O)c2cccs2)cc1,10.5,2.8,0.5,0.6,0.3
CCCCC(=O)Nc1ccc2oc(-c3cccnc3)nc2c1,13.1,-7.3,4.9,-2.6,-0.9
COc1ccc(CCNC(=O)CSc2nc3[nH]ncc3c(=O)n2-c2ccccc2OC)cc1OC,6.6,8.9,36.7*,-1.3,2.6
COc1ccc(CCNC(=O)NCc2noc3ccccc23)c(OC)c1,nt,1.4,nt,nt,-0.4
O=C(N/N=C/c1cccc(O)c1)N/N=C/c1cccc(O)c1,2.9,-3.9,23.8,1.8,1.8
O=C(c1cc2ccccc2o1)N1CCN(C/C=C/c2ccccc2)CC1,-35.8,-32.6,77.0*,-3.0,-1.6
O=C(Oc1cccc(C(=S)N2CCOCC2)c1)c1cc([N+](=O)[O-])cc([N+](=O)[O-])c1,24.8,-0.6,3.3,40.7*,0.5
CC(=O)Nc1cccc(C(=O)OCC(=O)c2ccccc2Cl)c1,4.5,-2.2,41.1*,-2.6,1.5
CCc1ccc(NC(=O)C(=O)NCC(c2ccc3c(c2)OCO3)N2CCN(C)CC2)cc1 (stereo not drawn),nt,6.2,nt,nt,1.5
CCCn1c(Nc2ccccc2C)nc2ccccc21,-32.7,-12.7,42.5*,-0.4,-0.2
CCC(=O)c1ccccc1OCCN1CCN(CC)CC1,-12.7,-20.4,37.5*,1.3,-0.8
Cc1ccc2c(c1)N(C(=O)N1CCC(C(=O)NC3CCCCCC3)CC1)CC(C)O2 (stereo not drawn),nt,-5.5,nt,nt,-1.4
CCN1CCN(c2ccc([N+](=O)[O-])c(Sc3nc4ccccc4[nH]3)c2)CC1,-20.5,-24.5,86.8*,-5.9,-2.5
Cc1ccc(S(=O)(=O)NCCc2nnc(SCc3cccnc3)n2C)cc1,-6.1,32.9*,11.3,-0.8,-0.4
CCOC(=O)C1CCCN(CCC(=O)Nc2c(C(=O)OC)[nH]c3cc(OC)ccc23)C1 (stereo not drawn),4.1,-21.3,-23.4,-1.3,17.9
Cc1ccc(NS(=O)(=O)c2ccc3[nH]c4c(c3c2)CCCCC4)cc1,nt,-3.0,nt,nt,0.8
N/C(COc1ncn(-c2ccccc2)n1)=N\S(=O)(=O)c1ccc(Cl)cc1Cl,4.4,32.3*,-3.0,-1.7,1.1
CCN(CC)CCn1c2ccccc2c2nc3ccccc3nc21,-27.6,-8.0,-3.1,-4.4,-0.1
CCCCOC(=O)c1ccc(NC(=O)c2cnc3ccc(C)cn3c2=O)cc1,nt,20.0,nt,nt,0.6
CCc1[nH]nc(C(=O)N2CCCC(Nc3cccc(F)c3)C2)c1C (stereo not drawn),75.3*,10.7,-15.1,3.3,0.1
COc1cccc(OCC(O)CNC(C)c2ccccc2)c1 (stereo not drawn),-18.9,-0.3,12.4,-4.5,-3.3
O=C(Nc1ccc2nc3n(c(=O)c2c1)CCCCC3)C(=O)N1CCN(c2ccc(F)cc2)CC1,-10.5,-3.9,34.3*,1.2,-1.2
SMILES,D2 PAM-1,D2 PAM-2,D2 antag,D2 ag-1,D2 ag-2
O=C(CCN1CCN(c2ccc([N+](=O)[O-])cc2)CC1)c1ccc(Cl)cc1,-1.3,-8.1,33.8*,2.2,1.7
CCc1ccc(CNC(=O)c2ccc(OC)c(OC3CCN(C(C)C)CC3)c2)nc1,-23.4,-9.7,42.0*,4.2,0.6
Cc1c(C(=O)N2CCCC2)oc2c1-c1nn(CC(=O)NCCCN3CCCCC3)cc1CC2,-30.3,-6.4,37.3*,1.4,-0.5
COC(=O)C1=C(C(=O)OC)C(C(=O)OC)C(C(=O)OC)C(C(=O)OC)(C(=O)OC)C(C(=O)OC)=C1C(=O)OC (stereo not drawn),7.9,nt,nt,-3.9,nt
NC(N)=NC(N)=Nc1cccc2ccccc12,-3.0,3.3,3.5,6.2,0.7
COc1ccc2oc(C)c(C(=O)c3ccc([N+](=O)[O-])cc3)c2c1,83.6*,13.9,-1.6,?,18.8
COc1ccccc1NC(=O)CC12CC3CC(CC(Br)(C3)C1)C2,-3.6,5.0,-1.8,0.5,0.6
Cc1ccc(Cn2c(CN3CCC(C(=O)O)CC3)cc3ccccc32)cc1,nt,-4.3,nt,nt,nt
FC(F)(F)c1ccc(N2CCN(Cc3ccc4c(c3)OCO4)CC2)nc1,-36.7,-23.5,-13.2,-5.3,-0.9
CCOC(=O)c1c(C)nn(-c2ccc(NC(=O)/C=C/C(=O)O)cc2)c1C,3.7,8.5,-19.9,0.5,0.4
O=C(NCc1nc2ccccc2[nH]1)C1=C[C@H](C2CC2)C[C@H](OCc2ccc(CO)cc2)O1,-14.3,2.2,40.0*,-1.7,0.8
CCc1nc2nc(C)cc(Nc3cc(Cl)ccc3OC)n2n1,nt,nt,nt,nt,-0.2
O=C(NCc1ccccc1F)c1ccc2ccccc2n1,-5.9,33.6*,-11.2,-1.5,12.5
O=[N+]([O-])c1cccc(OCCN2CCC(Cc3ccccc3)CC2)c1,-25.9,-20.3,67.4*,-0.4,0.4
CCN(CC)c1ccc2cc(-c3nc4ccccc4n3C)c(=O)oc2c1,6.5,-8.3,39.6*,1.6,71.6*
Cc1ccc(C)c(N2CCN(C(=O)CN3C(=O)CSc4c3c(C)nn4-c3ccccc3)CC2)c1,nt,-1.3,nt,nt,-0.3
CCCCCNC(=O)C(=O)NCC(c1ccc2c(c1)OCO2)N1CCOCC1 (stereo not drawn),nt,6.2,nt,nt,-0.3
Cc1ccc(C)c(NC(=S)/C(=C(\[O-])c2ccc(OC(F)F)cc2)[n+]2ccccc2)c1,-3.6,10.7,30.5*,-4.1,0.6
COc1ccc(C(=O)Nc2ccccc2N2CCOCC2)cc1[N+](=O)[O-],-9.9,9.7,1.1,-1.6,1.7
Cc1ccc(C)c(NC(=O)CN(C)C(=O)Cn2c(=O)oc3ccccc32)c1,-15.9,-3.5,-1.9,-2.6,-0.4
Cn1nnc2c(N3CCN(c4cccc(Cl)c4)CC3)ncnc21,nt,6.5,nt,nt,-0.5
CN1CCN(C2=Cc3ccccc3Sc3cc(F)c(F)cc32)CC1,-43.1,0.4,-23.6,-3.7,-1.6

# Compound activity as filed in PubChem.
